Results from the supplement of paper PMC9925115.
± gives the uncertainty stated by the source.

system: FLX1; assay: cell viability z-score within plate (CellTiter-Glo), mean of 3 biological replicates; higher = higher viability relative to plate (less growth inhibition); conditions: 2 µM; time (hr): 120
Method: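 FLX1 fibrolamellar carcinoma cells (DNAJB1-PRKACA fusion), 600 cells/well in 384-well plates, treated with a Selleck kinase inhibitor library (L1200) at 2 uM for 5 days (120 hr); viability by CellTiter-Glo. A z-score was computed within each plate and averaged over three biological replicates.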

SMILES | cell viability z-score within plate
CCN(CC)CCNC(=O)c1c(C)[nH]c(/C=C2\C(=O)Nc3ccc(F)cc32)c1C [Sunitinib Malate] | -0.049 ± 0.26
C=CC(=O)Nc1cccc(Sc2nc(Nc3ccc(N4CCN(C)CC4)cc3)ncc2Cl)c1 | 0.081 ± 0.26
COc1cccc2cc(-c3nc([C@H]4CC[C@H](C(=O)O)CC4)n4ncnc(N)c34)[nH]c12 | 0.362 ± 0.51
O=C1NCCc2[nH]c(-c3ccncc3)cc21 | 0.309 ± 0.59
Nc1nccc(Oc2ccc(NC(=O)c3c[nH]cc(-c4ccc(F)cc4)c3=O)cc2F)c1Cl | -0.37 ± 0.32
C=CC(=O)Nc1cccc(Oc2nc(Nc3ccc(N4CCN(C)CC4)cc3)ncc2Cl)c1 | -0.0359 ± 0.21
Cc1ccc(C(=O)Nc2ccc(CN3CCN(C)CC3)c(C(F)(F)F)c2)cc1C#Cc1cnc2[nH]ncc2c1 [GZD824 Dimesylate] | -0.246 ± 0.26
